Read-outs that look alike come from different tables or passages of the source. Among all 13,000 compounds or so, about 3,200 (25%) showed an effect of 50% or more. This is one part of the list.
Test system: P. falciparum stage V gametocytes
Set-up: BacTiter-Glo ATP luminescence viability of purified stage V gametocytes in 384-well plates, per cent inhibition versus DMSO
Settings: 48 h, 5 µM, inhibitor

In the case of CN1CCN(c2ccnc3ccc(NC(=O)Nc4ccc(Br)cc4)cc23)CC1 [TCMDC-139324], the “% Inhibition” value is reported as -20.3%.

In the case of COc1cc(CNc2ncc(-c3ccsc3)c(-c3nccs3)n2)cc(OC)c1 [TCMDC-124844], the “% Inhibition” value is reported as 31.51%.

CNCCNCc1ccc(-c2ccc(-c3nc4ccc(F)cc4[nH]3)s2)cc1 [TCMDC-132829] was tested, and the “% Inhibition” value was 87.07%.

In the case of O=C(Nc1cccc(-c2cccc(-c3nc4ccc(C(F)(F)F)cc4[nH]3)c2)c1)c1csnn1 [TCMDC-136902], the “% Inhibition” value is reported as 10.49%.

O=C(N[C@@H](Cc1ccccc1)C(=O)NCCN1CCCC1)c1ccc(O)c(-c2ccc(Cl)c(Cl)c2)c1 [TCMDC-140829] was tested, and the “% Inhibition” value was 26.26%.

In the case of O=C(Nc1ccc(C(F)(F)F)cc1)c1ccc(S(=O)(=O)NC2CCCN(CC3CCCCC3)C2)cc1 (stereo not drawn) [TCMDC-133678], the “% Inhibition” value is reported as 5.433%.

CCN=C1NC2=C(CC(C(C)(C)C)CC2)C2(CCC(C(C)(C)C)CC2)S1 (centres unmarked) [TCMDC-131288] was tested, and the “% Inhibition” value was 95.02%.

In the case of S=C(Nc1ccc(Cl)cc1)Nc1ccc(Nc2ccccc2)cc1 [TCMDC-123954], the “% Inhibition” value is reported as -65.82%.

In the case of O=C(NC1CCN(CCN2CCC(c3c[nH]c4ccccc34)CC2)CC1)c1ccc(-c2ccc(C(F)(F)F)cc2)cc1 [TCMDC-138845], the “% Inhibition” value is reported as 66.39%.

For CC(C)CNCc1ccc(-c2cccc(CN(CCN(C)C)C(=O)NCCc3ccccc3)c2)cc1 [TCMDC-140621], the “% Inhibition” value was 102.2%.

With COc1ccc2ncc(C#N)c(CCN3C4CCC3CC(NCc3ccc5c(n3)NC(=O)CS5)C4)c2c1 (centres unmarked) [TCMDC-135180] the “% Inhibition” value was 37.34%.

In the case of O=C(Nc1ccncc1)c1cc(C(=O)Nc2ccncc2)cc([N+](=O)[O-])c1 [TCMDC-125671], the “% Inhibition” value is reported as 89.24%.

Nc1nc(N)c2c(ccc3c2ccn3C2CCCCC2)n1 [TCMDC-137871] was tested, and the “% Inhibition” value was 105.4%.

COc1ccc(CNC2CCN(C)CC2)cc1-c1ccc(S(=O)(=O)NCCN2CCCC2)s1 [TCMDC-132259] was tested, and the “% Inhibition” value was 103.7%.

Cc1cc(N[C@@H](CC(C)C)C(=O)NCCOc2ccccc2)nc(NCCc2ccc(F)cc2)n1 [TCMDC-134795] was tested, and the “% Inhibition” value was 47.6%.

In the case of Cc1ccccc1C1CCN(C2CCC(NC(=O)c3ccc(-c4cc(C(F)(F)F)nn4C)s3)CC2)CC1 (stereo not drawn) [TCMDC-134107], the “% Inhibition” value is reported as -22.15%.

For O=C(CN1CCN(C(C(=O)Nc2cc(C(F)(F)F)ccc2Cl)c2ccccc2)CC1)NC1CC1 (centres unmarked) [TCMDC-125267], the “% Inhibition” value was 8.518%.

In the case of CCCCCCNC(=O)C1Cc2c([nH]c3cc(Cl)ccc23)C2(CCN(Cc3ccccc3)CC2)N1 (centres unmarked) [TCMDC-141296], the “% Inhibition” value is reported as 89.1%.

Cc1nccc2c(NC(=O)N[C@@H]3CCN(c4ncc(C(F)(F)F)cc4Br)C3)cccc12 [TCMDC-141942] was tested, and the “% Inhibition” value was 13.41%.

With O=C(NC1CC1)c1ccc2cc(C(=O)N3Cc4ccccc4C(c4ccccc4)C3)ccc2c1 (centres unmarked) [TCMDC-131863] the “% Inhibition” value was 5.684%.

In the case of C=CCn1c(Cc2ccccc2)nnc1Sc1ccc(C#N)c([N+](=O)[O-])c1 [TCMDC-135614], the “% Inhibition” value is reported as 45.02%.

For COc1ccc(CNC2CCN(C)CC2)cc1-c1ccc(S(=O)(=O)NCCc2ccccn2)cc1 [TCMDC-132246], the “% Inhibition” value was 50.8%.

In the case of O=C(/C=C/c1ccc(Cl)cc1Cl)NC1CCC(CN2CCC(c3c[nH]c4ccccc34)CC2)CC1 (centres unmarked) [TCMDC-139704], the “% Inhibition” value is reported as -6.512%.

Cc1cccc2[nH]c(-c3cccc(-c4ccc(NC(=O)C5CC(=O)Nc6ccccc65)cc4)c3)nc12 (stereo not drawn) [TCMDC-137098] was tested, and the “% Inhibition” value was -77.35%.

With Cc1cc(-c2cccc(CNCc3ccc(F)cc3)c2)ccc1S(=O)(=O)NCCN1CCCC1 [TCMDC-132278] the “% Inhibition” value was 105%.

With CCc1ccc(NC(=O)c2cccc(CN3CCCN(CC4CCCCC4)CC3)c2)cc1 [TCMDC-135988] the “% Inhibition” value was -39.09%.

Cc1[nH]c(C)c([N+](=O)[O-])c(=O)c1-c1ccc(Oc2ccccc2)cc1 [TCMDC-135779] was tested, and the “% Inhibition” value was 22.46%.

With Cc1ccc(Nc2nc(C)cc(Nc3cccc(NS(C)(=O)=O)c3)n2)cc1 [TCMDC-133449] the “% Inhibition” value was 22.69%.

In the case of COc1ccc(NC(=O)C2c3ccccc3C(=O)N(CC(C)C)C2c2cccs2)cc1OC (stereo not drawn) [TCMDC-125289], the “% Inhibition” value is reported as 95.75%.

O=C(NCCc1ccc(F)cc1)c1ccc(N2CCN(c3ccncc3)CC2)nc1 [TCMDC-134585] was tested, and the “% Inhibition” value was 1.059%.

COc1ccc(Cc2c(N)nc3nc(N)nc(N)c3c2C)cc1 [TCMDC-138061] was tested, and the “% Inhibition” value was 18.63%.

For CN(C)Cc1c(O)ccc2oc(Cc3ccccc3)cc12 [TCMDC-125816], the “% Inhibition” value was 62.06%.

For CNC(=O)Cc1ccc(C(=O)Nc2cccc(-c3cccc(-c4nc5ccc(C(F)(F)F)cc5[nH]4)c3)c2)cc1 [TCMDC-137074], the “% Inhibition” value was 50.29%.

With O=C(Cc1cnc[nH]1)Nc1cccc(-c2cccc(-c3nc4ccc(C(F)(F)F)cc4[nH]3)c2)c1 [TCMDC-136948] the “% Inhibition” value was -28.45%.

For CCCC(C)Nc1nc(C)cc(N[C@@H](Cc2ccccc2)C(=O)NCCOc2ccccc2)n1 (stereo partly drawn) [TCMDC-134765], the “% Inhibition” value was -43.65%.

CCOC(=O)c1ccc(NC(=O)Nc2ccc(-c3ccc(-c4nc5ccc(C(F)(F)F)cc5[nH]4)cc3)cc2)cc1 [TCMDC-133260] was tested, and the “% Inhibition” value was 23.97%.

COc1ccc(CNCc2ccccc2)cc1-c1ccc(S(=O)(=O)NCCN2CCCC2)c(F)c1 [TCMDC-132265] was tested, and the “% Inhibition” value was 101.3%.

CN(C)CCN(C)Cc1cccc(-c2ccc3c(Nc4cc(O)c(Cl)cc4F)ccnc3c2)c1 [TCMDC-138432] was tested, and the “% Inhibition” value was 25.38%.

With CCNc1cc(C)nc(Nc2ccc(NC(=O)Cc3ccc(OC)cc3)cc2)n1 [TCMDC-124983] the “% Inhibition” value was 15.74%.

CCc1ccc2nc(-c3ccc(F)cc3)nc(SCC(=O)Nc3sc(C)c(C)c3C#N)c2c1 [TCMDC-125430] was tested, and the “% Inhibition” value was 16.25%.

With Cc1noc(C)c1-c1cccc(CNCc2cccc(-c3cccc(-c4nc5cccc(C)c5[nH]4)c3)c2)c1.O=C(O)C(F)(F)F [TCMDC-133050] the “% Inhibition” value was -47.47%.

For COc1cc(C=CC(=O)N2CCC(CN3CCC(c4c[nH]c5ccccc45)CC3)CC2)cc(OC)c1 [TCMDC-139945], the “% Inhibition” value was -6.368%.

With O=c1cc(NCCCNCc2cc3ccc(Br)cc3s2)[nH]c2ccccc12 [TCMDC-140332] the “% Inhibition” value was -45.39%.

With CS(=O)(=O)c1cccc(-c2cnc3[nH]cc(-c4cccc(CCN)c4)c3c2)c1 [TCMDC-136307] the “% Inhibition” value was 108.4%.

In the case of O=C(Nc1ccc(Cl)cc1)N1CCN(C2CCCCC2)CC1 [TCMDC-125819], the “% Inhibition” value is reported as 10%.

For Nc1c(Cl)cc(C(O)CNCCCCCCOCCC=C2CCOCC2)cc1Cl (centres unmarked) [TCMDC-132097], the “% Inhibition” value was 35.85%.

For c1ccc2c(c1)CN(CC1CCOCC1)CC1(CCN(Cc3c[nH]c4cnccc34)CC1)O2 [TCMDC-133380], the “% Inhibition” value was 13.86%.

In the case of CCN(CC)Cc1ccc2c(=O)cc(CCc3cccc(F)c3F)n(CC(=O)N(Cc3ccc(-c4ccc(C(F)(F)F)cc4)cc3)C(C)C)c2c1 [TCMDC-141567], the “% Inhibition” value is reported as 74.8%.

With Cn1nc(C(F)(F)F)cc1-c1ccc(C(=O)NC2CCC(CN3CCC(c4c[nH]c5ccccc45)CC3)CC2)s1 (stereo not drawn) [TCMDC-140355] the “% Inhibition” value was 118.2%.

CCOc1ccc(-c2nonc2NC(=O)c2ccccc2)cc1OCC [TCMDC-125199] was tested, and the “% Inhibition” value was 91.48%.

C=CCOc1cc(Cc2cnc(N)nc2N)cc(OC)c1OC [TCMDC-138042] was tested, and the “% Inhibition” value was -3.964%.

CCC(C)CC(=O)Nc1ccc(OC)c(S(=O)(=O)N[C@@H]2CCN(C#N)C2)c1 (some centres unmarked) [TCMDC-134061] was tested, and the “% Inhibition” value was 14.31%.

N#Cc1cccc(CN2CCCN(c3ccc(NC(=O)c4cccs4)cc3)CC2)c1 [TCMDC-134987] was tested, and the “% Inhibition” value was -14.58%.

With NOCCCCOc1ccc(Br)cc1 [TCMDC-131760] the “% Inhibition” value was 15.82%.

In the case of CCCCCNc1nc2nc(N)nc(N)c2nc1-c1ccccc1 [TCMDC-141983], the “% Inhibition” value is reported as -14.59%.

For COc1cc2cc(-c3nc4ccccc4[nH]3)c(N)nc2cc1OC [TCMDC-125600], the “% Inhibition” value was 19.66%.

In the case of O=C1NCN(c2ccc(O)cc2)C12CCN(CCCC(c1ccc(F)cc1)c1ccc(F)cc1)CC2 [TCMDC-138052], the “% Inhibition” value is reported as -32.4%.

With COc1cccc(-c2ccc3c(-c4cccc(S(C)(=O)=O)c4)cnc(N)c3c2)c1 [TCMDC-134495] the “% Inhibition” value was 30.55%.

O=C(N[C@@H](CC1CCCCC1)C(=O)NC1CCCc2ccccc21)c1ccc(O)c(-c2ccc(Cl)c(Cl)c2)c1 (some centres unmarked) [TCMDC-140869] was tested, and the “% Inhibition” value was 28.8%.

c1cncc(NCc2ccc(-c3cc4ccncc4cc3OC3CCNCC3)s2)c1 [TCMDC-134161] was tested, and the “% Inhibition” value was 28.32%.

COc1ccc(Br)cc1/C=C/C(=O)Nc1ccc(C2CCN(C)CC2)cc1 [TCMDC-133711] was tested, and the “% Inhibition” value was 12.54%.

In the case of Oc1ccc(-c2ccccc2)cc1CN1CCCCCC1 [TCMDC-124203], the “% Inhibition” value is reported as 12.06%.

With O=S(=O)(Nc1cccc(CCN2CCCCC2CCN2CCCC2)c1)c1ccc(Oc2ccccc2)cc1 (centres unmarked) [TCMDC-134094] the “% Inhibition” value was 61.85%.

For N=c1n(CCN2CCCC2)c2ccccc2n1CC(O)c1ccc(Cl)c(Cl)c1 (centres unmarked) [TCMDC-124063], the “% Inhibition” value was 70.46%.

O=C(NCCCCNCC(Cc1cccc(O)c1)c1ccccc1)c1ccc(NC(=O)c2ccc(Cl)cc2)cc1 (stereo not drawn) [TCMDC-138563] was tested, and the “% Inhibition” value was -50.17%.

O=C(O)C(F)(F)F.OC1CCCN(Cc2cccc(-c3ccc(-c4nc5cc(F)ccc5[nH]4)cc3)c2)C1 (centres unmarked) [TCMDC-133820] was tested, and the “% Inhibition” value was 3.122%.

For O=C(NC1CC1)c1ccc(N2CCCC(COc3ccc4c(c3)CCCC4)C2)nc1 (stereo not drawn) [TCMDC-134263], the “% Inhibition” value was 18.7%.

With COc1ccc2ncc(F)c(C(O)CN3CCC(NCc4ccc5c(n4)NC(=O)CO5)CC3)c2c1 (centres unmarked) [TCMDC-135530] the “% Inhibition” value (% Inhibition) was 22.05%.
